POLB inh = DNA polymerase beta (human) inhibition | hit rate 1.3% among 340,000 | Pol beta primer extension/strand displacement, fluorescence kinetic | AID 485314 | P06746 | Potency, µM (top dose mostly 114 µM), for the others: top-dose activity change, negative = inhibition, actives largely listed as inhibitors; also: % is scaled to controls: 0 for no effect and ±100 for the full control effect
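10 nM enzyme + cpd, 15 min RT; start with substrate 50 nM final; read 0 min and after 10 min RT. Corrected, normalized data; 4-parameter Hill curve fit.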
POLI inh = inhibitors of human DNA polymerase iota. Q9UNA4. Pol iota fluorescent replication assay, 10 min. Potency, µM (titrated, usually from 115 µM), without a hit: at the top dose activity, negative = inhibition, actives largely listed as inhibitors. hit rate 1% among 390,000. AID 588590
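Fluorescent replication assay read twice, at 0 min and 10 min after adding 50 nM (final) substrate. Enzyme (10 nM) and compounds were first incubated 15 min at room temperature; enzyme-free buffer wells were negative controls.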
POLH inh = blocks human DNA polymerase eta activity | Potency, µM (doses to about 114 µM), for inactives: at the highest dose activity change, negative = inhibition, actives largely listed as inhibitors | Q9Y253 | AID 588591 | hit rate 1.2% among 390,000 | recombinant Pol eta, fluorescent DNA replication assay; also: % is scaled to controls: 0 for no effect and ±100 for the full control effect
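Pol eta (10 nM) was preincubated with compounds for 15 min at room temperature, after which fluorescent replication substrate (50 nM final) was added to start the reaction. Fluorescence was read kinetically at 0 and 10 min.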
Pol kappa inh = DNA polymerase kappa (human) inhibition; hit rate 0.53% among 400,000; AID 588579; purified Pol kappa, fluorescent DNA synthesis assay, 10 min; Q9UBT6; Potency, µM (top dose mostly 107 µM), for inactives: at the highest dose activity, negative = inhibition, usual class: inhibitors; also: % is scaled to controls: 0 for no effect and ±100 for the full control effect
Target sequence (Q9UBT6 whole entry, looked up): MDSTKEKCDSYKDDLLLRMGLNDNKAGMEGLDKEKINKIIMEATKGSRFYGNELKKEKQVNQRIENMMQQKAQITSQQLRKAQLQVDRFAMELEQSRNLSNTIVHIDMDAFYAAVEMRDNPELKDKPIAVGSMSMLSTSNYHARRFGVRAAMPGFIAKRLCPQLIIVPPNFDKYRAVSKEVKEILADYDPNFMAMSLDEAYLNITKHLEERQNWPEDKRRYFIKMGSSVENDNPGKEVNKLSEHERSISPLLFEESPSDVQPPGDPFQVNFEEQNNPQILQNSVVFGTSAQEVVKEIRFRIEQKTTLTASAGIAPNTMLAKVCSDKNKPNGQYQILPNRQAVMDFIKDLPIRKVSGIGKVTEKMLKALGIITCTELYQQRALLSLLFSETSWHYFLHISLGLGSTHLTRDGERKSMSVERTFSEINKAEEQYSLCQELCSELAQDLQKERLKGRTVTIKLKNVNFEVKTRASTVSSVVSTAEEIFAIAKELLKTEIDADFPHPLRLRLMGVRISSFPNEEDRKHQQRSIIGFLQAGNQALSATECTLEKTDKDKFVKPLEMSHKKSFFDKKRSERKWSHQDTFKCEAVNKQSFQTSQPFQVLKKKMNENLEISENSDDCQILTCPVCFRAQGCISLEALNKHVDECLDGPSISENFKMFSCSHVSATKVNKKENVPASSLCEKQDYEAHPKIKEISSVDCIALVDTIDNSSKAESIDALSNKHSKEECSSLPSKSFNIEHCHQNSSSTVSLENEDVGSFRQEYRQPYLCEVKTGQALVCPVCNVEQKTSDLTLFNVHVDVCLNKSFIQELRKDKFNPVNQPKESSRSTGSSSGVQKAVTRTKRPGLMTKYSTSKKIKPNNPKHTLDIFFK
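10 nM Pol kappa was preincubated with compounds for 15 min at room temperature. Reaction started with 50 nM (final) substrate. Fluorescence read kinetically at 0 and 10 min.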
FEN1 inh = blocks human flap endonuclease 1 | Recombinant FEN1 flap cleavage, fluorescence, 15 min | hit rate 0.35% among 390,000 | P39748 | Potency, µM (top dose mostly 114 µM), for inactives: top-dose activity change, negative = inhibition, usual class: inhibitors; also: % is scaled to controls: 0 for no effect and ±100 for the full control effect; nearly all actives have a fitted effect of over 65% in size
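Concentration–response screening of FEN1 (10 nM): 15 min compound preincubation at room temperature, reaction started with 50 nM substrate and read at 0 and 15 min. Corrected, normalized data were fitted by a four-parameter Hill equation.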
WRN inhibitor = WRN helicase (human) inhibition; Q14191; Potency, µM (top dose mostly 114 µM), for inactives: at the top dose activity change, negative = inhibition, hits mostly inhibitors; hit rate 0.46% among 360,000; AID 651768; WRN helicase unwinding, fluorescent forked duplex, kinetic; also: % is scaled to controls: 0 for no effect and ±100 for the full control effect; nearly all actives have a fitted effect of over 55% in size
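Enzyme (20 nM final) and test compound sit together 15 min at room temperature before substrate addition. Substrate is a single-forked duplex oligonucleotide (100 nM) labelled with fluorophore and quencher, with 2 mM ATP; helicase unwinding raises red fluorescence, read kinetically.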
* marks the source's active call; other numbers are inactive results; ? = inconclusive; . = no result shown; ! = not confirmed by another sample; [ ] = remark or other dose. Compounds with a hit are over-represented: about 2.4% of the library has one in this group of screens. Calls follow the shape of the dose curve; as a rule, active = well fitted curve in the direction sought with a large enough effect; inconclusive = small, poorly fitted or top-dose-only effect, or another doubt; inactive = no such curve, though single readings can be large; an effect the other way counts as inactive or inconclusive. Potency is read from the fitted curve at half-maximal effect.

SMILES	POLB inh	POLI inh	POLH inh	Pol kappa inh	FEN1 inh	WRN inhibitor
O=C(O)c1cccc(N/N=C/c2cn(-c3ccccc3)nc2-c2cccs2)c1	?	61.0%	79.4µM*	-17.6%	-10.9%	?
C=C(CCC(=O)c1ccccc1)C(=O)c1ccccc1	?	?	15.8µM*	3.7%	-18.1%	-16.4%[11.6 µM]
OCCCCCN=c1cc(-c2ccccc2)oc2ccc(Cl)cc12	35.5µM*	-23.4%	-22.6%	-25.5%	?	-21.0%
O=C(COC(=O)c1cccc(S(=O)(=O)N2CCc3ccccc3C2)c1)NCc1ccco1	17.8µM*	-14.9%	-9.8%	-22.5%	-7.1%	-7.3%
C[N+]1(CC(=O)NNc2c3ccccc3nc3ccccc23)CCOCC1	25.1µM*	.	.	.	.	.
O=C(c1ccc2ncsc2c1)N1CCCCC1	11.0%	-1.6%	-11.5%	-6.3%	-0.4%	-2.4%
CC(=O)NCCCC[C@H](NC(=O)OC(C)(C)C)C(=O)Nc1ccc2c(C(F)(F)F)cc(=O)oc2c1	.	.	.	10.8%[60.1 µM]	.	.
CCOc1cc(C2C(C#N)=C(N)Oc3n[nH]c(-c4ccccc4)c32)ccc1O (stereo not given)	36.7%	25.1µM*	1.2%	-2.0%	-17.0%	16.8%
Cc1ccc2oc(=O)c(/C=C(\O)c3ccco3)nc2c1	28.8%	45.7%	-23.0%	-8.5%	9.1%	1.2%
O=C(Nc1ccccc1Cl)c1sc2cccc(Cl)c2c1Cl	-9.8%	2.0%	17.4%	-5.8%	15.9%	.
Cc1ccc2c(C(=O)CCl)c(C)[nH]c2c1	7.9%	10µM*	?	-8.5%	-5.0%	-13.5%
O=C(Nc1ccc([N+](=O)[O-])cc1)Nc1cnccn1	39.8µM*	10.5%	-8.7%	-6.7%	-17.6%	-2.8%
CCc1ccc(OCC(=O)NNC(=O)c2ccc(NC(=O)C3CC3)cc2)cc1	31.6µM*	79.4µM*	?	-8.2%	8.2%	-34.8%
NC(=S)NNc1cccc2cccnc12	-10.5%	11.2µM*	2.5%	-15.9%	-30.3%	?
CN(C)c1ccc(C(=C2C=CC(=[N+](C)C)C=C2)c2ccccc2)cc1	.	.	.	-11.4%[12 µM]	.	.
Cc1ccc(C2C(C#N)=C(N)Oc3n[nH]c(-c4ccccc4)c32)o1 (stereo not given)	20.8%	-12.6%	?	-8.2%	-17.0%	?
COc1cc(/C=C/c2ccc3ccccc3n2)cc(OC)c1OC	.	-3.1%	.	-3.3%	?	.
CC1(C)Cc2c(sc(NC(=O)COc3cccc4ccccc34)c2C#N)C(C)(C)N1	22.4µM*	?	?	-15.2%	0.8%	-28.8%
c1ccc(CNc2ccnc(-c3ccoc3)n2)cc1	.	.	.	-17.4%[60.1 µM]	.	.
C=CCc1ccccc1OCC(O)CN1CCN(c2ccccc2)CC1 (stereo not given)	-4.8%	79.4µM*	-17.7%	?	?	.
OC(C[n+]1ccccc1Cl)c1ccccc1 (stereo not given)	.	37.8%	.	-21.8%	-2.6%	.
CCC(=O)Oc1ccc(C/C(=N\O)c2ccc(O)cc2O)o1	?	20µM*	79.4µM*	28.2µM*	-18.7%	-16.2%[57.1 µM]
NC(=O)CC(NC(=O)Cc1cccc2ccccc12)c1ccc(NC2CCCCCC2)c([N+](=O)[O-])c1 (stereo not given)	21.8%	?	0.4%	-7.9%	-5.4%	-3.4%
Cc1ccc(OCCn2c(C3CC(=O)N(Cc4ccc(F)cc4)C3)nc3ccccc32)c(C)c1 (stereo not given)	5.8%	-11.7%	-16.9%	-13.5%	0.0%	.
CCOc1ccc(-c2cc3c(=O)n(CC(=O)Nc4cc(F)ccc4C)ccn3n2)cc1	0.1%	12.3%	0.4%	-0.2%[60.1 µM]	-0.9%	.
SMILES	POLB inh	POLI inh	POLH inh	Pol kappa inh	FEN1 inh	WRN inhibitor
CC[C@]12c3[nH]c4cc(CCC(=O)N(C)C)ccc4c3CCN1C(=O)[C@@H](CC(=O)NCCC1=CCCCC1)C[C@@H]2C(=O)N1CCN(C(=O)c2ccco2)CC1	.	39.9%	-17.3%	5.1%	-3.4%	2.4%
Cc1ccc(NC(=O)Cn2ncc(Cl)c(Cl)c2=O)cc1S(=O)(=O)N1CCCCC1	.	50.1µM*	-10.8%	?	-11.7%	-8.3%
COc1ccc(N2CSC3=C(C#N)C(c4cccc(OC)c4OC)CC(=O)N3C2)cc1 (stereo not given)	0.8%	56.5%	7.7%	-10.3%	-19.7%	6.1%
Cc1cc(-n2nnc3ccccc32)nc2ccccc12	6.0%	89.1µM*	-4.5%	-24.4%	1.0%	3.7%
Cc1oc2c(cc(NS(=O)(=O)c3ccc(Cl)cc3)c3ccccc32)c1C(=O)O	19.9%	46.1%	50.1µM*	-40.5%	-20.4%	-20.5%
CCCNC(=O)c1ccc2c(=O)c(O)c(-c3ccc(C)cc3)[nH]c2c1	4.1%	21.2%	-0.3%	-5.1%	?	-5.7%
O=S(=O)(NCc1ccccc1)c1ccc(Cl)cc1	8.6%	21.9%	-11.8%	-7.3%	0.3%	-1.5%
O=C(Nc1ccncc1)c1cnn2c1NC(=C1CC1)C=C2C(F)F	.	2.8%	.	-24.5%	1.9%	.
CCn1c(C)nc2cc(C(=O)N/N=C/c3cccc(O)c3O)ccc21	?	25.1µM*	-22.6%	?	-9.2%	-15.3%[57.1 µM]
N=c1c(S(=O)(=O)c2ccc(Cl)cc2)cc2c(=O)n3ccccc3nc2n1Cc1ccco1	8.91µM*	?	?	8.5%	1.2%	9.6%
O=C(Cn1sc2ccccc2c1=O)NC12CC3CC(CC(C3)C1)C2	0.7%	?	-0.4%	-2.7%	-2.0%	39.8µM*
COc1ccc2cc1Oc1cc3c(cc1OC)CC[N+](C)(C)C3Cc1ccc(cc1)Oc1c(OC)c(OC)cc3c1C(C2)[N+](C)(C)CC3 (stereo not given)	.	.	.	-11.0%[19.4 µM]	.	.
CCc1nc2cccnc2n1-c1ccc(CC(=O)O)cc1	-1.2%	64.4%	50.1µM*	-23.5%	-4.7%	-1.4%[11.6 µM]
Cc1nc2cc(N=NC3=C(O)CCCC3=O)ccc2s1	-26.0%	50.1µM*	-16.1%	-28.1%	-4.6%	-5.3%
O=S(=O)(NCc1ccco1)c1ccccc1Br	?	89.1µM*!	-11.0%	-22.8%	-6.6%	6.6%
